Measurements: PubChem BioAssay AID651871 (Sanford-Burnham Center for Chemical Genomics, 2012)
Where “and” joins values, the source holds several entries; their conditions need not be identical. Equal values may be shown once.

test system: H9c2; assay: protection of cardiomyocytes from stress damage, SAR follow-up, cell-based, panel, H9c2 and HL-1, ATP luminescence, set 2 (AID 651871); settings: H9c2/HL-1 cardiomyocytes, 2-deoxyglucose stress, with 2-deoxyglucose; run 9, at 79 µM (top of the series);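 further: cells exposed to stressor for 2 h before ATP readout; reference of the scale not given here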

Row | Compound | activity (protection/inhibition)
1 | CCOC(=O)c1cccc(NC(=O)CNC(=O)c2cc(-c3cc(OC)c(OC)c(OC)c3)nc3ccccc23)c1 | 90.9%
2 | COc1ccc2c(c1OC)C(=O)N1c3ccccc3C(=O)N(Cc3cccc(Cl)c3Cl)C21 (stereo not drawn) | 81.1% and 78.3% and -1.59%
3 | COc1ccc2nc(-c3cc(OC)c(OC)c(OC)c3)cc(C(=O)NCC(=O)Nc3ccc(C(C)=O)cc3)c2c1 | 84.5%
